In PubChem BioAssay AID651785 (The Scripps Research Institute Molecular Screening Center, 2012):
The whole screen tested about 2,400 compounds, of which about 950 (40%) were called active. Cut-off read from the data, not from the text of the source: active = inhibition above about 49%; inactive = the rest. These entries were drawn from the full list.

The compounds below were run against Trace amine-associated receptor 1 (Homo sapiens) (UniProt Q96RJ0) (assay: human TAAR1 antagonists, retest of hits, confirmation, cell-based, fluorescence (AID 651785;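 note: CHO-Ga16 host cells challenged with agonist PEA near its EC80; 0% = agonist at EC80 plus vehicle and 100% = vehicle with no agonist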)). Settings: TAAR1-expressing cells, fluorescence antagonist read-out; at 3 µM; hits give high values.
Trace amine-associated receptor 1 (Homo sapiens), sequence (Q96RJ0 whole entry, looked up, the tested form may be a part): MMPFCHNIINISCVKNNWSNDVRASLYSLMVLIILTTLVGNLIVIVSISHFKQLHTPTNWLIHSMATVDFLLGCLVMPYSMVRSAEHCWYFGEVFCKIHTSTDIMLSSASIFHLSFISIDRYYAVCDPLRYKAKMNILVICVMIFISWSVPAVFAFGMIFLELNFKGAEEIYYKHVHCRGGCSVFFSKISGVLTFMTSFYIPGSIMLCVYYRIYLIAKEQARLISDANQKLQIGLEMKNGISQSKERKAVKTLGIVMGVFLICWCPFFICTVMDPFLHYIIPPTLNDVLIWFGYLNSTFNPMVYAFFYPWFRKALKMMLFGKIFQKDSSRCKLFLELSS

inhibition, active:
C=CCC[C@@H](Cc1ccc(F)cc1)C(=O)O[C@H](CNC(=O)[C@H](CC=C)CC(=O)N(CCO)Cc1ccccc1)c1ccccc1 57.8%
Cn1c2ccccc2c(=O)c2c(=O)n(Cc3ccco3)c(COc3ccccc3)nc21 51%
O=C(COC(=O)c1ccccc1SCC(=O)N1CCCC1)Nc1ccccc1OC(F)F 52.2%
O=c1[nH]c(CSc2ncc(-c3ccc(F)cc3)n2Cc2ccco2)nc2ccccc12 54%
Cc1ccc(C)c(N2CCN(C(=O)CCCCCn3c(=S)[nH]c4ccc(N5CCOCC5)cc4c3=O)CC2)c1 54.2%
CCCCNc1c(-c2cccc(Sc3ccc(OC)cc3)c2)nc2ccccn12 61.9%
CN(c1ccccc1)S(=O)(=O)c1cc(C(=O)Nc2nc3ccccc3[nH]2)ccc1Cl 50.8%
CCNS(=O)(=O)c1ccc(CCC(=O)N2CCN(c3cc(Cl)ccc3C)CC2)cc1 50.4%
Cc1ccccc1OCC(=O)Nc1ccc(N2CCN(C(=O)C(C)C)CC2)c(Cl)c1 55.3%
Cc1ccccc1NC(=O)Cc1nc(COC(=O)C(C)(C)Oc2ccc(Cl)cc2)cs1 58.9%
COc1ccc(CN(C)C(=O)c2cc(-c3ccc(C)cc3C)nc3ccccc23)c(OC)c1OC 53.7%
CSc1ncnc2c1ncn2CC(=O)C1CCC2C3CCC4=CC(=O)CCC4(C)C3CCC12C (stereo not drawn) 61.9%
COc1cc(SC#N)ccc1N=Cc1c(C)[nH]n(-c2ccc(C)cc2)c1=O 67.6%
COc1ccc(CCNC2=C(Cl)C(=O)N(Cc3ccccc3)C2=O)cc1OC 50.8%
COc1ccc(-c2cc(C(=O)N(C)CC(=O)Nc3ccccc3Cl)c3ccccc3n2)cc1OC 52.2%
CC(=O)c1ccccc1OCc1ccc(C(=O)c2ccccc2)cc1 56.3%
CC(=O)Nc1ccc(NC(=O)COC(=O)C2CCC(C(C)(C)C)CC2)cc1 (stereo not drawn) 52.9%
O=C(CCc1ccccc1)Nc1cccc(-c2nnc(-c3ccco3)o2)c1 49.1%
C[C@@H]1CN([C@@H](C)CO)S(=O)(=O)c2ccc(C#Cc3cccc(F)c3)cc2O[C@H]1CN(C)S(=O)(=O)c1cn(C)cn1 53%
O=C(COC(=O)CCCSc1nc2ccccc2[nH]1)Nc1ccc(Oc2ccccc2)cc1 50.7%
CSC(=S)N/N=C/c1c[nH]c2ccccc12 65.5%
C=CCC[C@H](Cc1ccc(F)cc1)C(=O)OC[C@H](C)NC(=O)[C@H](CC=C)CC(=O)N(CCO)Cc1ccccc1 54%
O=C(N/N=C/c1ccc(Cl)c(Cl)c1)c1ccc2nc[nH]c2c1 52.9%

inhibition, inactive:
CCOc1cc(/C=N/NC(=O)c2cc(-c3ccccc3)nc3ccccc23)ccc1O 44.9%
CC(=O)n1cc([C@H]2C=C(C(=O)N3CCOCC3)O[C@@H](OCc3ccc(CO)cc3)C2)c2ccccc21 40.4%
Cc1cccc(NC(=O)c2ccc(COc3ccccc3[N+](=O)[O-])o2)n1 35%
COC(=O)[C@@]1(Sc2ccc(C)cc2)CC(=O)N(c2cccc(SC)c2)[C@@H]1c1ccccc1 47.3%
CCC(=O)Oc1cccc(C(=O)Nc2ccc(-c3nnc(-c4ccco4)o3)cc2)c1 46.1%
Clc1ccc(Nc2ncnc3c2nnn3Cc2ccccc2)cc1 31%
COc1ccc(CC(=O)Nc2c(C(N)=O)oc3ccccc23)cc1 28.8%
C=CCn1c(SCc2cccc(F)c2)nc2cc(C(=O)N3CCC(C(N)=O)CC3)ccc2c1=O 43.9%
COc1ccc(Cl)cc1NC(=O)CCS(=O)(=O)c1cc2c(cc1C)NC(=O)CO2 36%
COc1ccc(C2=NOC(Cn3nc(C(=O)NCc4ccc5c(c4)OCO5)cc3-c3ccccc3)C2)cc1 (stereo not drawn) 48.2%
COc1ccc(-c2cc(C(=O)N(C)Cc3ccccc3)c3ccccc3n2)cc1 44.3%
Cc1cccc(NC(=O)c2nc[nH]c2C(=O)NCC(=O)OCc2ccccc2)c1 46%
COc1ccc(S(=O)(=O)N(CC(=O)NCc2ccco2)c2ccc(F)cc2)cc1 39.1%
Cc1ccc(NC(=O)c2ccc(CSc3ncnc4nc[nH]c34)cc2)c(C)c1 25.9%
COc1cc2ccccc2cc1C(=O)Nc1ccc(NC(=O)c2cccs2)cc1 45.9%
O=C(CN1CCCSc2ccccc21)N1CCN(S(=O)(=O)c2cccc(F)c2)CC1 34.9%
Cn1c(C(=O)NCCc2ccsc2)cc2c(=O)n(C)c3ccccc3c21 38.8%
CCN1CCc2c(C#N)c(NCc3ccccc3)nc(NCCO)c2C1 0.04%
COc1ccc(-c2nn(-c3ccccc3)cc2C(=O)Nc2nccs2)cc1OC 46.5%
Fc1ccc(/C=N/Nc2nc(-c3cccnc3)nc3ccccc23)cc1 41.7%
C=CCc1cc(S(=O)(=O)c2ccc(O)c(CC=C)c2)ccc1O 26.4%
COc1ccc(C(=O)Nc2ccccc2C(=O)N/N=C/c2ccc(O)c(OC)c2)cc1 45.9%
COC(=O)C1=C(C)N(Cc2ccc(F)cc2)C(=S)NC1c1cccc(Cl)c1 (stereo not drawn) 36.5%
O=S(=O)(c1cccs1)N1CCCc2nc(-c3ccc(Br)cc3)ccc21 36.2%
COC(=O)c1sccc1NC(=O)c1cc(OC)c(OC)c(OC)c1 37.3%
CC/C(=N/Nc1ccccc1)c1cnnc(SC)n1 1.16%
O=C(NCCN1C(=O)S/C(=C\c2cccnc2)C1=O)c1ccc(S(=O)(=O)N2CCCC2)cc1 29.7%
CC(=O)OCCN(CCCn1c(-c2ccncc2)nc2ccccc21)c1nc(-c2ccc(C)cc2)cs1 36.5%
COc1ccc(CCNC(=O)C(=O)NCC2OCCN2S(=O)(=O)c2ccc(OC)c(C)c2)cc1 (stereo not drawn) 26.8%
C[C@H](NC(=O)c1nc[nH]c1C(=O)NCC(=O)OC(C)(C)C)C(=O)OCc1ccccc1 46.1%
